# From the supplement of paper PMC3545927
# The other results are listed elsewhere or left out. How many sequences the whole screen found active is unknown.
# Molecular target: furin, P09958
# Assay: furin cleavage Z-score vs untreated control; higher = more cleavage, active = 3.5 or more, inactive = 1 or less, 8 variable residues between constant flanks
# Summary of the method: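 Furin-free reactions served as the baseline for the cleavage Z-score, which is the log read count lowess-adjusted and scaled by median absolute deviation. Counts came from released DNA, adapter-tagged by PCR and sequenced. Purified furin had cut 8-mer peptides fused to a cDNA oligonucleotide on magnetic beads during 7.5, 15 or 30 min at 1:10 enzyme:substrate.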
# 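Further: purified furin at 1:10 enzyme:substrate in 50 mM HEPES pH 7.5.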
# Sequence of furin, P09958 (P09958 whole entry): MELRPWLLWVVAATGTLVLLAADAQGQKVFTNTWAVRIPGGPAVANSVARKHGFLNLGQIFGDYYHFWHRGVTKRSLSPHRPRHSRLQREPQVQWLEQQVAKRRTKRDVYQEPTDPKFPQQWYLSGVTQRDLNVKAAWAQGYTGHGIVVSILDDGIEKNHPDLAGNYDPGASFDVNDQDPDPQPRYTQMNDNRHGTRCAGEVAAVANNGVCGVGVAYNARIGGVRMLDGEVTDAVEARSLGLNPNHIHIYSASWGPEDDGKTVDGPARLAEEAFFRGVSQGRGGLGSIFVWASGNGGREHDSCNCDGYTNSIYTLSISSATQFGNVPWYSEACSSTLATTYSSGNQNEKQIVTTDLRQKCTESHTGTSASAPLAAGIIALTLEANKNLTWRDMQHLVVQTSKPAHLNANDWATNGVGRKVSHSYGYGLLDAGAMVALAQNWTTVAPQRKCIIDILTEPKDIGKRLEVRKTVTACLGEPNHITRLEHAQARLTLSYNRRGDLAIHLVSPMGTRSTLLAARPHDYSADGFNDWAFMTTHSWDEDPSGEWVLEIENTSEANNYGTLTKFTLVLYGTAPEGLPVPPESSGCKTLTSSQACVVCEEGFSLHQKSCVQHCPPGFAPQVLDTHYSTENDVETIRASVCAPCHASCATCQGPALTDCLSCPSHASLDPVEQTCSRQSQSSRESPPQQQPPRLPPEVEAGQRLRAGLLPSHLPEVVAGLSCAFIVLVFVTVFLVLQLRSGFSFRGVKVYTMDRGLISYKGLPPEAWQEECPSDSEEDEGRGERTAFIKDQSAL
Sequence,furin cleavage Z-score (7.5 min),furin cleavage Z-score (15 min),furin cleavage Z-score (30 min)
CAGVLAALAAAGNASASA [HC993],1.76,0.568 (inactive),-0.149 (inactive)
CASTPCSAYLAGNASASA [HC2549],0.127 (inactive),-0.0969 (inactive),0.416 (inactive)
CAEVVTRTWVAGNASASA [HC150],-0.769 (inactive),-0.617 (inactive),1.23
CAMEMCSQHLAGNASASA [HC1706],1.54,2.05,0.326 (inactive)
CALPDRRRRFAGNASASA [FS-1027],6.3 (active),8.87 (active),8.99 (active)
CASDFKTWLKAGNASASA [HC1155],-1.27 (inactive),-1.41 (inactive),-0.384 (inactive)
CARRRRSLPRAGNASASA [FS-2797],4.48 (active),5.79 (active),7.11 (active)
CARRRRSLPGAGNASASA [FS-1788],6.91 (active),8.64 (active),6.57 (active)
CARRRSRNLGAGNASASA [HC217],4.75 (active),6.64 (active),6.07 (active)
CARRRRSLRRAGNASASA [FS-2454],3.55 (active),3.5 (active),6.12 (active)
CAIGGHYVQMAGNASASA [HC625],1.06,1.02,-0.429 (inactive)
CAVILDSFDPAGNASASA [HC1286],-0.325 (inactive),-0.389 (inactive),1.13
CAVVICSMSYAGNASASA [HC2024],-0.215 (inactive),-0.424 (inactive),-0.762 (inactive)
CAEVPCHRWSAGNASASA [HC2388],0.964 (inactive),1.69,1.98
CASWHLNSTAAGNASASA [HC370],0.22 (inactive),-0.449 (inactive),0.876 (inactive)
CAKRRRSLHHAGNASASA [FS-1672],4.3 (active),5.5 (active),6.07 (active)
CARRRRSFRRAGNASASA [FS-376],5.2 (active),6.31 (active),8.15 (active)
CARRRRSLPEAGNASASA [FS-2796],9.29 (active),10.5 (active),8.81 (active)
CARPWRDLPEAGNASASA [FS-3031],-1.17 (inactive),0.355 (inactive),-0.221 (inactive)
CARRRRCLNGAGNASASA [FS-1783],5.37 (active),5.63 (active),3.81 (active)
CADSRGSLLSAGNASASA [HC734],-0.053 (inactive),-0.939 (inactive),-0.328 (inactive)
CASTPCSAHHAGNASASA [HC2575],-0.38 (inactive),-0.288 (inactive),0.459 (inactive)

Sequence,furin cleavage Z-score (7.5 min),furin cleavage Z-score (15 min),furin cleavage Z-score (30 min)
CATSPCSGSWAGNASASA [HC1857],-0.464 (inactive),-0.0771 (inactive),-1.88 (inactive)
CASFPCSAHLAGNASASA [HC2487],-0.137 (inactive),-0.966 (inactive),-0.392 (inactive)
CAGPLRSKRRAGNASASA [FS-128],3.54 (active),3.82 (active),0.894 (inactive)
CAGVYLLPRRAGNASASA [HC177],-0.35 (inactive),0.113 (inactive),0.636 (inactive)
CAQPTRSKRRAGNASASA [FS-140],8.89 (active),11.6 (active),8.5 (active)
CARPLRSSERAGNASASA [FS-2056],-0.31 (inactive),-0.454 (inactive),-0.848 (inactive)
CAQPIPKARRAGNASASA [HC192],-0.161 (inactive),1.41,-0.434 (inactive)
CARPTRPLEVAGNASASA [FS-2747],-0.707 (inactive),-0.831 (inactive),0.199 (inactive)
CARRQRGAEAAGNASASA [FS-1782],0.38 (inactive),-0.365 (inactive),1.17
CARLPRGAEAAGNASASA [FS-1743],3.99 (active),2.77,3.19
CARLPRSVRSAGNASASA [FS-1263],5.43 (active),4.73 (active),4.77 (active)
CAPAPSGCPPAGNASASA [HC1346],-1.72 (inactive),-0.997 (inactive),-0.764 (inactive)
CARLHRFAPPAGNASASA [HC1225],-1.52 (inactive),1.01,0.153 (inactive)
CAMTRYSAPPAGNASASA [HC1542],1.05,-0.0414 (inactive),-1.39 (inactive)
CARQLRSAPPAGNASASA [FS-2758],3.01,4.5 (active),4.16 (active)
CARFWKSAPPAGNASASA [FS-2140],-0.578 (inactive),0.202 (inactive),-1.15 (inactive)
CARLPRSAPPAGNASASA [FS-2572],5.97 (active),5.41 (active),5.19 (active)
CARLGRQVDSAGNASASA [FS-1738],0.0659 (inactive),0.283 (inactive),1.6
CALLISQAEAAGNASASA [HC530],-0.545 (inactive),-1.15 (inactive),-0.368 (inactive)
CARSFRSVRSAGNASASA [FS-3233],-0.0905 (inactive),1.16,1.57
CALEFWEGVFAGNASASA [HC938],0.499 (inactive),-0.214 (inactive),-0.35 (inactive)
